Sampled rows, rich in hits. Any-hit rate of the full collection: about 1.3%.
HIF act: HIF pathway transcriptional activation; U2OS HRE-luciferase reporter, luminescence; normalized: DMSO 0%, desferrioxamine 100%; activation, % at 7.5 µM (by protocol); hit rate 0.32% among 300,000; AID 1910;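 active = mean activation of at least 10% of the iron chelator positive control signal, with at least half of replicates also reaching 10%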
Statin myotox sup: protects C2C12 myotubes from simvastatin toxicity | rescue of ATP level, % at 7.49 µM | hit rate 0.78% among 330,000 | ATP luminescence, 48 h; scaled: DMSO 0, geranylgeraniol control 100;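 active = mean ATP rescue above about 67%, or every replicate alone reaching that limit, limit read from the data, passing the limit was not always enough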;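 also: myotubes were challenged with 10 µM simvastatin during compound exposure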
Rce1 inhib: inhibitors of yeast Ras-converting enzyme. yeast membranes, quenched prenylated peptide cleavage fluorescence. hit rate 0.27% among 290,000. calls only. Q03530;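 active = fall in fluorescence gain of 50% or more versus controls, with final raw signal at or below 3038400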
Target sequence (Q03530 whole entry, looked up): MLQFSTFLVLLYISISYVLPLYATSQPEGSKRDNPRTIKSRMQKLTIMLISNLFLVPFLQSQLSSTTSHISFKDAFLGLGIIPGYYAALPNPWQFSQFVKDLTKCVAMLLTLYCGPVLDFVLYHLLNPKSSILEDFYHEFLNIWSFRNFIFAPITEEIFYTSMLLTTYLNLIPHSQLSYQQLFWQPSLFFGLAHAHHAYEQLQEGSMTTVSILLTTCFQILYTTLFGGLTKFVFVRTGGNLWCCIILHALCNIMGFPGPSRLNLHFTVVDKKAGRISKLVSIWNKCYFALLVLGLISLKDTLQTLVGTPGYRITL
PGC1a acetyl inh: PGC1a acetylation modulation, inhibitor mode | hit rate 0.17% among 350,000 | AID 651687 | inhibition, % at 15.6 µM | U2OS PGC1a acetylation, AlphaScreen anti-acetyl-lysine; with virally co-expressed GCN5 acetyltransferase;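 active = every replicate shows inhibition of at least 40%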
AI-2 QS mod: modulators of Vibrio harveyi AI-2 quorum sensing system. Vibrio harveyi JMH597 AI-2 luminescence/OD600 ratio, 9 h; hits give low values; strain lacks LuxN and CqsS sensors; 0 = neutral-control median. hit rate 0.4% among 300,000. activity change, % at 7.5 µM; in the data active = activity change below about -75%, passing the limit was not always enough;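 also: luminescence divided by OD600 gain over 9 h not by final OD600 alone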
Each line names hits and unclear results; the compound was inactive in the other large screens.

CCN(CC)CCNC(=O)c1cc2c(-c3ccc(Cl)cc3)nn(C)c2s1	none (no result: HIF act)
COc1ccc2c3c(n(C)c2c1)[C@H](CO)N(CC1CCOCC1)CC31CN(CC2CCOCC2)C1	none (no result: HIF act, Statin myotox sup, Rce1 inhib, AI-2 QS mod)
Cc1ccc(/C=C(\C#N)c2nn(-c3ccccc3)c(N)c2C#N)cc1	HIF act 9.8 (no result: Statin myotox sup)
COc1ccc(NS(=O)(=O)c2cccc(NC(=O)COc3ccc(OC)cc3)c2)cc1	AI-2 QS mod -83.3 (no result: Statin myotox sup, PGC1a acetyl inh)
CSC[C@H](NC(=O)COc1cc2c(c3oc(=O)cc(C)c13)CCC(C)(C)O2)C(=O)O	Rce1 inhib active
CCn1c(C)nc2c(=O)oc3ccccc3c21	Rce1 inhib active
O=C(N/N=C\c1ccc([N+](=O)[O-])o1)C1COc2ccccc2O1 (configuration not stated)	AI-2 QS mod -87 (no result: Statin myotox sup)
Cc1ccc(NC(=O)Nc2ccc(C(=O)N3CCOCC3)cc2)cc1	none
Cc1cccc(/C=N\Nc2cn[nH]c(=O)c2Cl)c1	Statin myotox sup 101.8
Cc1cc(=O)oc2c3c(cc(OCC(=O)N4CCC[C@H]4C(=O)O)c12)OC(C)(C)CC3	Rce1 inhib inconclusive
C[C@@H]1CN([C@H](C)CO)C(=O)c2cc(NS(=O)(=O)c3ccc(F)cc3)ccc2O[C@H]1CN(C)Cc1ccc(-c2ccccc2)cc1	none (no result: HIF act, Rce1 inhib, AI-2 QS mod)
O=C(c1ccc(Br)cc1)N1CCCC1	Statin myotox sup 94
C[C@H](CO)N1C[C@H](C)[C@@H](CN(C)C(=O)CC2CC2)Oc2ncc(C#C[C@@H](C)O)cc2C1=O	none (no result: HIF act, Rce1 inhib, AI-2 QS mod)
CC(=O)Nc1ccc2c(c1)C(=O)N(c1ccc(C)cc1)C2=O	Statin myotox sup 77
CCC(=O)c1ccc(OCC(=O)O)cc1	Statin myotox sup 106.8
Cc1nnc(-c2ccccc2)c(=O)n1/N=C/c1c(O)ccc2ccccc12	HIF act 68.8, Statin myotox sup 84.1, PGC1a acetyl inh 64.5
Cc1ccc(S(=O)(=O)NCCc2ccncc2)cc1	none (no result: Statin myotox sup, PGC1a acetyl inh)
CC(C)NC(=O)Nc1ccc2c(c1)C(=O)N([C@@H](C)CO)C[C@@H](C)[C@H](CN(C)C)O2	none (no result: HIF act, Rce1 inhib, AI-2 QS mod)
O=C(N/N=C\c1ccc(Cl)s1)C1COc2ccccc2O1 (configuration not stated)	none (no result: Statin myotox sup, Rce1 inhib)
COc1ccc(OCC(=O)NS(=O)(=O)c2ccc(Cl)cc2)cc1	Rce1 inhib active (no result: PGC1a acetyl inh)
CO[C@@H]1CN(C)C(=O)c2cc(NS(=O)(=O)CC(F)(F)F)ccc2OC[C@@H](C)N(Cc2cccnc2)C[C@@H]1C	none (no result: HIF act, Rce1 inhib, AI-2 QS mod)
Cc1ccc(/C(N)=N/OC(=O)Cc2cccs2)cc1	none
C[C@@H]1CCCCO[C@@H](CN(C)C(=O)c2ccccc2)[C@H](C)CN([C@H](C)CO)C(=O)c2cc(NC(=O)c3ccccc3)ccc2O1	none (no result: HIF act, Statin myotox sup, Rce1 inhib, AI-2 QS mod)
COc1ccc(C)cc1NC(=O)CCC(=O)Nc1ccc2nc(N3CCN(C)CC3)cc(C)c2c1	Rce1 inhib active (no result: Statin myotox sup, PGC1a acetyl inh)
O=C(C1CCOCC1)N1C[C@@H]2[C@H](c3ccccc31)[C@H](CO)N2C(=O)c1ccccc1	none (no result: HIF act, Rce1 inhib, AI-2 QS mod)
CCCC(=O)C1=C(O)C(C(=O)OC)C(C)(C)CC1=Nc1ccc(OC)cc1 (configuration not stated)	PGC1a acetyl inh 46 (no result: Statin myotox sup)
CCN(CC)S(=O)(=O)c1ccc(N2CCOCC2)c(NC(=O)c2cccc3ccccc23)c1	HIF act 46 (no result: Statin myotox sup)
CCn1c(SCC(=O)c2ccc(OC)cc2)nnc1C(C)NC(=O)c1ccc(OC)cc1 (configuration not stated)	Statin myotox sup 75.6
COc1ccc2c3c([nH]c2c1)[C@H](CO)N(Cc1ccc(Cl)cc1)CC31CN(Cc2nccs2)C1	none (no result: HIF act, Statin myotox sup, Rce1 inhib, AI-2 QS mod)
O=C1CCC(C(=O)OCC(=O)C23CC4CC(CC(C4)C2)C3)N1 (configuration not stated)	Statin myotox sup 89.9 (no result: HIF act)
c1ccc(SSc2ccccn2)nc1	none
CCOc1ccccc1NC(=O)COc1ccc2c(c1)OCO2	HIF act 14 (no result: PGC1a acetyl inh)
CCC(=O)Nc1ccc2c(c1)C(=O)N(C)[C@H]1CC[C@@H](CC(=O)NCc3ccccc3Cl)O[C@@H]1CO2	none (no result: HIF act, Rce1 inhib, AI-2 QS mod)
CCc1nc(N2CCN(C(=O)c3ccco3)CC2)c2c3c(sc2n1)CCCC3	HIF act 499 (no result: Statin myotox sup, PGC1a acetyl inh)
C[C@H]1CN([C@@H](C)CO)C(=O)c2cc(NS(=O)(=O)c3ccc(Cl)cc3)ccc2O[C@@H]1CN(C)C(=O)Nc1ccc(C(F)(F)F)cc1	none (no result: HIF act, Rce1 inhib, AI-2 QS mod)
CC1CN(C(=O)N[C@@H](Cc2ccccc2)C(=O)O)CC(C)O1 (some centres not stated)	Statin myotox sup 85.9
Cc1ccc(S(=O)(=O)N/N=C/c2c[nH]c3ccccc23)cc1	PGC1a acetyl inh 104.5
COc1ccc(C(=O)N2CCc3cc(OC)c(OC)cc3C2)cc1OC	Statin myotox sup 122
Cc1ccc2nc(-c3ccc(O)c(O)c3)cn2c1	HIF act 28.6

Screens as filed in PubChem.
